High-throughput results deposited in PubChem by National Center for Advancing Translational Sciences (NCATS).
Shown are actives, neighbours in structure and some others; about 21% of the full set was active somewhere.
TDP1 cell CPT: growth inhibition of DT40 Tdp1-/-;hTDP1 cells with camptothecin (screen for TDP1 inhibitors). chicken DT40 Tdp1-/-;hTDP1 cells + 20 nM CPT, ATP luminescence, 48 h. 420,000 tested, 12% active. AID 686979. Potency, µM (top dose mostly 46.2 µM), usual class: inhibitors; note: nearly all actives have a fitted effect of over 55% in size
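Chicken DT40 Tdp1-/- cells complemented with human TDP1, 400 cells/well, exposed to compounds plus 20 nM camptothecin for at least 48 h at 37 C; viability read as ATP content by CellTiter-Glo luminescence.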
TDP1 cell noCPT: qHTS for Inhibitors of human tyrosyl-DNA phosphodiesterase 1 (TDP1): qHTS in cells in absence of CPT | DT40 Tdp1-/- hTDP1 cells, no CPT, ATP luminescence, 48 h | Potency, µM (top dose mostly 46.2 µM), actives largely listed as inhibitors | 420,000 tested, 15% active; note: nearly all actives have a fitted effect of over 55% in size
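Growth kinetics read by CellTiter-Glo luminescence after ≥48 hr at 37 °C. Cells: DT40 Tdp1-/- stably carrying human TDP1, 400 per well, compound exposure in the absence of CPT (DMSO vehicle).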
D3 antag: antagonists of human D3 dopamine receptor. P35462. 360,000 tested, 2.5% active. max response, negative = inhibition, %. D3R cells, DiscoveRx beta-arrestin luminescence, antagonist mode; hits give low values; in the data active = max response below about -50%; inconclusive = no clear call, values can overlap the other calls
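Cells expressing the human receptor were seeded at 1500 cells/well, incubated overnight at 37 degrees C in 5% CO2, then exposed to library compounds with dopamine controls for 90 minutes at 37 degrees C before luminescent detection.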
ClpP mod: qHTS Assay for Activators of ClpP; purified B. subtilis ClpP, FRET peptide cleavage, 20 min; Potency, µM (doses to about 57.5 µM); 340,000 tested, 1.9% active; AID 651965, 2013; active = well fitted falling curve with a large enough effect; inconclusive = small, poorly fitted or top-dose-only effect; inactive = no such curve, though single readings can be large or run the other way; note: the source files actives as falling curves though it sought activators and does not explain the sign; nearly all actives have a fitted effect of over 65% in size
Target sequence (P80244 whole entry, looked up): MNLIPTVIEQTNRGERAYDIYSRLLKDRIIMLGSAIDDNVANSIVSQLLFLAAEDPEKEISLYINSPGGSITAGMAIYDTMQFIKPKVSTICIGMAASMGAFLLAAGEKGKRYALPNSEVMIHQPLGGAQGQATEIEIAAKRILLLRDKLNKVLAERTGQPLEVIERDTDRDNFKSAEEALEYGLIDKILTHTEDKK
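Purified B. subtilis ClpP, 10 microg/mL final in Tris/HCl pH8 with KCl, BSA, glycerol and Tween-20, cleaved an Abz/nitrotyrosine-quenched decapeptide. Fluorescence (ex 320, em 430) was read at 0 and 20 min at room temperature. Delta was normalized to 5.8 microM ADEP and DMSO/no-enzyme controls.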
D3 ag: agonists of human D3 dopamine receptor | 410,000 tested, 0.58% active | D3R DiscoveRx beta-arrestin cells, luminescence, 90 min | max activation, % | P35462; in the data active = max activation above about 30%
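Cells at 1500/well, incubated overnight, then treated with pinned compounds (dopamine as control) for 90 min at 37 degrees C. DiscoveRx reagent added for 30 - 60 minutes at room temperature; luminescence read.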
IL1B secr inh: inflammasome signaling inhibition, IL-1 beta readout. THP-1 LPS/ATP IL-1B secretion, AlphaLISA, 16 h; hits give low values. activity change, % at 57.5 µM. 360,000 tested, 4.7% active; in the data active = activity change below about -50%; inconclusive = mostly about -30% to -49%
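Secreted IL-1B measured by AlphaLISA bead assay after 16 h compound exposure of THP-1 cells; compounds (final up to 57.5 uM) added 1 h before LPS (250 ng/mL) and ATP (1.25 mM) stimulation; lower signal means less secretion.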
Hits are given with their value; . = inactive; ? = inconclusive; / = no result given; ! = not confirmed by another sample. Unless noted, calls come from the whole dose curve; as a rule, active = well fitted inhibition curve with a large enough effect; inconclusive = small, poorly fitted or top-dose-only effect; inactive = flat fitted curve, though single readings scatter.

SMILES | TDP1 cell CPT | TDP1 cell noCPT | D3 antag | ClpP mod | D3 ag | IL1B secr inh
O=C(N/N=C/c1c[nH]c2ccccc12)c1cc(-c2cccc3ccccc23)n[nH]1 | ? | ? | . | / | . | -52
Cc1nn(CC(=O)Nc2ccc3nc4n(c(=O)c3c2)CCCC4)c(C)c1[N+](=O)[O-] | . | . | . | . | . | .
CNc1ncnc2c1ncn2[C@H]1CN(Cc2ccc(-c3ccccc3)cc2)C[C@@H](CO)O1 | ? | 23µM | . | . | . | .
COc1ccc(NC(=O)COc2ccc(S(=O)(=O)NC3CCCCC3)cc2)cc1OC | ? | 21µM | / | . | . | /
COC(=O)CN1C(=O)C(C)(C)c2cc(S(=O)(=O)NCc3ccc(Cl)cc3)ccc21 | ? | . | / | . | . | /
Cc1ccccc1OCC(O)Cn1c(=N)n(CCN2CCOCC2)c2ccccc21 (stereo not drawn) | ? | ? | . | . | . | -54!
CCC1Oc2ccccc2N(CC(=O)NCc2ccc(C)cc2)C1=O (stereo not drawn) | ? | ? | / | . | . | /
CC(/C=N/NC(=O)c1cnccn1)=C\c1ccco1 | . | ? | . | / | . | /
CN1CC[C@H](c2c(O)cc(O)c3c(=O)cc(-c4ccccc4Cl)oc23)[C@@H](O)C1 | / | / | / | . | / | /
Cc1c(C(=O)Nc2ccc(Nc3ccccc3)cc2)cccc1[N+](=O)[O-] | 9.2µM | 8.2µM | . | . | . | ?
COc1ccc(C2NC(=S)N(c3ccccc3)C(C)=C2C(=O)Nc2ccccc2)cc1 (stereo not drawn) | . | . | . | . | . | .
CCCn1c(NC(=O)c2ccccc2)nc2ccccc21 | ? | ? | ? | . | . | .
O=C(Cn1ccn(-c2ccc(F)c(F)c2)c(=O)c1=O)NCc1ccccc1 | . | . | / | . | . | /
CC(=O)c1ccc(S(=O)(=O)NCCc2cn3ccc(C)cc3n2)cc1 | . | . | . | . | . | .
O=C(CN1CCN(S(=O)(=O)c2ccc(F)cc2)CC1)Nc1ccc(Cl)c(C(F)(F)F)c1 | 18µM | 9.2µM | . | . | . | -60
O=C(NNC(=O)c1ccccc1O)c1ccc(Cl)c(S(=O)(=O)N2CCc3ccccc32)c1 | 21µM | 21µM | . | / | . | .
CCNc1nc(C)nc2c1oc1ccccc12 | 0.581µM | . | . | . | . | .
COc1ccc(N2CC(NC(=O)c3c(F)cccc3Cl)CC2=O)cc1OC (stereo not drawn) | . | . | / | . | . | /
COc1ccc2oc(-c3ccc(C)c(NC(=O)c4ccc5c(c4)OCCO5)c3)nc2c1 | ? | 16.4µM | / | . | . | /
O=C(c1cc2nc(-c3ccccc3)cc(-c3ccccc3)n2n1)N1CCN(C(=O)c2ccco2)CC1 | 23µM | 15µM | . | . | . | ?
O=C(COC(=O)CSc1ccc([N+](=O)[O-])cc1)NCCCc1ccccc1 | 15µM | ? | . | . | . | .
CN(C)c1cccc2c(C=C(C#N)C#N)ccc(N(C)C)c12 | ? | ? | . | . | . | -95
Cc1ccnc(NS(=O)(=O)c2cc(-c3cc(C)no3)ccc2C(C)C)c1 | . | . | . | . | . | .
CC(C)(C)c1ccc(-c2nnc(-c3ccccc3NC(=O)c3ccc(F)cc3F)o2)cc1 | ? | ? | / | . | . | /
CCCS(=O)(=O)Nc1ccc(N2CCCCC2)c(S(=O)(=O)Nc2ccccc2OC)c1 | ? | 16µM | . | . | . | .
CCCCc1nn2c(=O)cc(COC(=O)c3ccc(NC(=O)C4CCCCC4)cc3)nc2s1 | ? | ? | / | . | . | /
